# Source: PubChem BioAssay (EPA / NIEHS)
# Activity calls are given as the source filed them. How the source made its calls: active means hit-call score of the fitted dose curve at least 0.9, where 1 is the maximum; inactive means score below 0.9.
# Legend:
# Details in all cases: mRNA level, 48 h; actives raise or lower the signal
# [1] = read-out: Tumor necrosis factor receptor superfamily member 6 (Homo sapiens) (UniProt P25445); experiment: LTEA_HepaRG_FAS: Life Technologies and Expression Analysis (LTEA) Assay for Fas cell surface death receptor (FAS) using HepaRG (AID 2283447)
# In short: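 Differentiated HepaRG cells in serum-free induction medium were exposed 48 h to 8 half-log concentrations up to 100 uM in 0.5% DMSO, in duplicate. FAS mRNA was measured by qRT-PCR normalised to ACTB, GAPDH and POLR2A; bidirectional fit versus DMSO.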
# [2] = read-out: Fatty acid synthase (Homo sapiens) (UniProt P49327); experiment: LTEA_HepaRG_FASN: Life Technologies and Expression Analysis (LTEA) Assay for Fatty Acid Synthase (FASN) using HepaRG (AID 2283448)
# In short: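 Transcript-level assay: HepaRG liver cells are treated for 48 h across an eight-point range topping at 100 uM, and FASN mRNA, normalized to three housekeeping genes, is compared with DMSO controls in both directions.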
# [3] = read-out: Cyclin D2 (CCND2), CCND2 (gene 894); experiment: LTEA_HepaRG_CCND2: Life Technologies and Expression Analysis (LTEA) Assay for Cyclin D2 (CCND2) using HepaRG (AID 2283449);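 further: CCND2 transcript measured by TaqMan qRT-PCR and normalised to three housekeeping genes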
# In short: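 Chemicals in 0.5% DMSO, eight half-log concentrations from 100 uM top, were applied in duplicate for 48 h to human HepaRG cells in serum-free induction medium. CCND2 mRNA by TaqMan qRT-PCR, normalised to ACTB/GAPDH/POLR2A; bidirectional fit versus DMSO.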
# [4] = read-out: Cyclin Dependent Kinase Inhibitor 1A (CDKN1A), CDKN1A (gene 1026); experiment: LTEA_HepaRG_CDKN1A: Life Technologies and Expression Analysis (LTEA) Assay for Cyclin Dependent Kinase Inhibitor 1A (CDKN1A) using HepaRG (AID 2283450)
# In short: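 Differentiated HepaRG cells in serum-free induction medium, exposed 48 h in duplicate to eight half-log concentrations up to 100 uM in 0.5% DMSO. mRNA measured by TaqMan qRT-PCR, normalized to ACTB, GAPDH, POLR2A; bidirectional fit versus DMSO.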
# [5] = read-out: Cyclin D1 (CCND1), CCND1 (gene 595); experiment: LTEA_HepaRG_CCND1: Life Technologies and Expression Analysis (LTEA) Assay for Cyclin D1 (CCND1) using HepaRG (AID 2283451);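 on AC50: TaqMan qRT-PCR transcript level normalised to ACTB GAPDH and POLR2A housekeeping genes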
# In short: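 Differentiated HepaRG cells exposed 48 h in serum-free induction medium to eight half-log concentrations from 100 uM top, 0.5% DMSO, duplicates. CCND1 mRNA measured by Fluidigm TaqMan qRT-PCR, normalised to ACTB, GAPDH, POLR2A; bidirectional fit.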
# [6] = read-out: catalase (CAT), CAT (gene 847); experiment: LTEA_HepaRG_CAT: Life Technologies and Expression Analysis (LTEA) Assay for catalase (CAT) using HepaRG (AID 2283452);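 on AC50: TaqMan qRT-PCR signal normalized to ACTB GAPDH and POLR2A housekeeping genes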
# In short: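 HepaRG cells in serum-free induction medium, 0.5% DMSO vehicle, exposed 48 h in duplicate over 8 half-log concentrations from 100 uM. CAT mRNA measured by qRT-PCR, normalized to ACTB, GAPDH, POLR2A; bidirectional fit versus DMSO.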
# [7] = read-out: flavin-containing dimethylaniline monooxygenases 3 (FMO3), FMO3 (gene 2328); experiment: LTEA_HepaRG_FMO3: Life Technologies and Expression Analysis (LTEA) Assay for flavin-containing dimethylaniline monooxygenases 3 (FMO3) using HepaRG (AID 2283453)
# In short: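 HepaRG, 48 h exposure, 8-pt half-log series from 100 uM, 0.5% DMSO vehicle, duplicates; FMO3 transcript by Fluidigm TaqMan qRT-PCR, housekeeping-normalized; gain/loss fit vs DMSO.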
# [8] = read-out: Cytochrome P450 (CYP1A1), CYP1A1 (gene 1543); experiment: LTEA_HepaRG_CYP1A1: Life Technologies and Expression Analysis (LTEA) Assay for Cytochrome P450 (CYP1A1) using HepaRG (AID 2283454)
# In short: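 Differentiated human HepaRG cells, after 48 h plating, exposed in duplicate for 48 h in serum-free induction medium to 8 half-log concentrations up to 100 uM in 0.5% DMSO. CYP1A1 mRNA by qRT-PCR, normalized to ACTB/GAPDH/POLR2A; bidirectional fit versus DMSO.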
# [9] = read-out: CFLAR gene, CFLAR (gene 8837); experiment: LTEA_HepaRG_CFLAR: Life Technologies and Expression Analysis (LTEA) Assay for CFLAR gene using HepaRG (AID 2283455)
# In short: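 Differentiated HepaRG cells in serum-free induction medium were exposed 48 h in duplicate to eight half-log concentrations up to 100 uM in 0.5% DMSO; mRNA measured by TaqMan qRT-PCR, normalized to ACTB, GAPDH, POLR2A; bidirectional fitting versus DMSO.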
# [10] = read-out: growth arrest and DNA damage 45 (GADD45A), GADD45A (gene 1647); experiment: LTEA_HepaRG_GADD45A: Life Technologies and Expression Analysis (LTEA) Assay for growth arrest and DNA damage 45 (GADD45A) using HepaRG (AID 2283458)
# In short: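 Human HepaRG liver cells are treated in duplicate for 48 h with chemicals in 0.5% DMSO, highest concentration 100 uM. Expression is read by qRT-PCR and analyzed in both directions against vehicle.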
# [11] = read-out: Forkhead box O3 (FOXO3), FOXO3 (gene 2309); experiment: LTEA_HepaRG_FOXO3: Life Technologies and Expression Analysis (LTEA) Assay for Forkhead box O3 (FOXO3) using HepaRG (AID 2283459)
# In short: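 Differentiated human HepaRG cells, 48 h post-plating, exposed in duplicate for 48 h in serum-free induction medium; 8-point half-log series from 100 uM in 0.5% DMSO. FOXO3 mRNA by TaqMan qRT-PCR, normalized to ACTB/GAPDH/POLR2A; bidirectional fit versus DMSO.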
# [12] = read-out: ABC Transporter (ABCB1), ABCB1 (gene 5243); experiment: LTEA_HepaRG_ABCB1: Life Technologies and Expression Analysis (LTEA) Assay for ABC Transporter (ABCB1) using HepaRG (AID 2283460)
# In short: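 HepaRG cells exposed in duplicate for 48 h in serum-free induction medium to eight half-log concentrations up to 100 uM in 0.5% DMSO. ABCB1 mRNA quantified by qRT-PCR, normalised to ACTB, GAPDH and POLR2A; fitted bidirectionally versus DMSO.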
# [13] = read-out: growth arrest and DNA damage 45 (GADD45B), GADD45B (gene 4616); experiment: LTEA_HepaRG_GADD45B: Life Technologies and Expression Analysis (LTEA) Assay for growth arrest and DNA damage 45 (GADD45B) using HepaRG (AID 2283461)
# In short: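 Differentiated human HepaRG cells in serum-free induction medium exposed 48 h in duplicate to eight concentrations, top 100 uM, half-log steps, 0.5% DMSO. GADD45B mRNA by TaqMan qRT-PCR, normalized to ACTB, GAPDH, POLR2A; bidirectional fit versus DMSO.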
# [14] = read-out: ABC Transporter (ABCC3), ABCC3 (gene 8714); experiment: LTEA_HepaRG_ABCC3: Life Technologies and Expression Analysis (LTEA) Assay for ABC Transporter (ABCC3) using HepaRG (AID 2283462)
# In short: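 Differentiated human HepaRG cells exposed 48 h in serum-free induction medium, 0.5% DMSO vehicle, 8-point half-log series to 100 uM in duplicate. ABCC3 mRNA by qRT-PCR, normalised to ACTB, GAPDH, POLR2A; bidirectional fit vs DMSO.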
# [15] = read-out: Forkhead box O1 (FOXO1), FOXO1 (gene 2308); experiment: LTEA_HepaRG_FOXO1: Life Technologies and Expression Analysis (LTEA) Assay for Forkhead box O1 (FOXO1) using HepaRG (AID 2283456)
# In short: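 Differentiated HepaRG cells, in serum-free induction medium with 0.5% DMSO, exposed 48 h in duplicate to 8-point half-log series from 100 uM. FOXO1 mRNA measured by TaqMan qRT-PCR, normalized to ACTB, GAPDH, POLR2A; bidirectional fit versus DMSO.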
# Chain of Fatty acid synthase (Homo sapiens) (P49327 whole entry, looked up): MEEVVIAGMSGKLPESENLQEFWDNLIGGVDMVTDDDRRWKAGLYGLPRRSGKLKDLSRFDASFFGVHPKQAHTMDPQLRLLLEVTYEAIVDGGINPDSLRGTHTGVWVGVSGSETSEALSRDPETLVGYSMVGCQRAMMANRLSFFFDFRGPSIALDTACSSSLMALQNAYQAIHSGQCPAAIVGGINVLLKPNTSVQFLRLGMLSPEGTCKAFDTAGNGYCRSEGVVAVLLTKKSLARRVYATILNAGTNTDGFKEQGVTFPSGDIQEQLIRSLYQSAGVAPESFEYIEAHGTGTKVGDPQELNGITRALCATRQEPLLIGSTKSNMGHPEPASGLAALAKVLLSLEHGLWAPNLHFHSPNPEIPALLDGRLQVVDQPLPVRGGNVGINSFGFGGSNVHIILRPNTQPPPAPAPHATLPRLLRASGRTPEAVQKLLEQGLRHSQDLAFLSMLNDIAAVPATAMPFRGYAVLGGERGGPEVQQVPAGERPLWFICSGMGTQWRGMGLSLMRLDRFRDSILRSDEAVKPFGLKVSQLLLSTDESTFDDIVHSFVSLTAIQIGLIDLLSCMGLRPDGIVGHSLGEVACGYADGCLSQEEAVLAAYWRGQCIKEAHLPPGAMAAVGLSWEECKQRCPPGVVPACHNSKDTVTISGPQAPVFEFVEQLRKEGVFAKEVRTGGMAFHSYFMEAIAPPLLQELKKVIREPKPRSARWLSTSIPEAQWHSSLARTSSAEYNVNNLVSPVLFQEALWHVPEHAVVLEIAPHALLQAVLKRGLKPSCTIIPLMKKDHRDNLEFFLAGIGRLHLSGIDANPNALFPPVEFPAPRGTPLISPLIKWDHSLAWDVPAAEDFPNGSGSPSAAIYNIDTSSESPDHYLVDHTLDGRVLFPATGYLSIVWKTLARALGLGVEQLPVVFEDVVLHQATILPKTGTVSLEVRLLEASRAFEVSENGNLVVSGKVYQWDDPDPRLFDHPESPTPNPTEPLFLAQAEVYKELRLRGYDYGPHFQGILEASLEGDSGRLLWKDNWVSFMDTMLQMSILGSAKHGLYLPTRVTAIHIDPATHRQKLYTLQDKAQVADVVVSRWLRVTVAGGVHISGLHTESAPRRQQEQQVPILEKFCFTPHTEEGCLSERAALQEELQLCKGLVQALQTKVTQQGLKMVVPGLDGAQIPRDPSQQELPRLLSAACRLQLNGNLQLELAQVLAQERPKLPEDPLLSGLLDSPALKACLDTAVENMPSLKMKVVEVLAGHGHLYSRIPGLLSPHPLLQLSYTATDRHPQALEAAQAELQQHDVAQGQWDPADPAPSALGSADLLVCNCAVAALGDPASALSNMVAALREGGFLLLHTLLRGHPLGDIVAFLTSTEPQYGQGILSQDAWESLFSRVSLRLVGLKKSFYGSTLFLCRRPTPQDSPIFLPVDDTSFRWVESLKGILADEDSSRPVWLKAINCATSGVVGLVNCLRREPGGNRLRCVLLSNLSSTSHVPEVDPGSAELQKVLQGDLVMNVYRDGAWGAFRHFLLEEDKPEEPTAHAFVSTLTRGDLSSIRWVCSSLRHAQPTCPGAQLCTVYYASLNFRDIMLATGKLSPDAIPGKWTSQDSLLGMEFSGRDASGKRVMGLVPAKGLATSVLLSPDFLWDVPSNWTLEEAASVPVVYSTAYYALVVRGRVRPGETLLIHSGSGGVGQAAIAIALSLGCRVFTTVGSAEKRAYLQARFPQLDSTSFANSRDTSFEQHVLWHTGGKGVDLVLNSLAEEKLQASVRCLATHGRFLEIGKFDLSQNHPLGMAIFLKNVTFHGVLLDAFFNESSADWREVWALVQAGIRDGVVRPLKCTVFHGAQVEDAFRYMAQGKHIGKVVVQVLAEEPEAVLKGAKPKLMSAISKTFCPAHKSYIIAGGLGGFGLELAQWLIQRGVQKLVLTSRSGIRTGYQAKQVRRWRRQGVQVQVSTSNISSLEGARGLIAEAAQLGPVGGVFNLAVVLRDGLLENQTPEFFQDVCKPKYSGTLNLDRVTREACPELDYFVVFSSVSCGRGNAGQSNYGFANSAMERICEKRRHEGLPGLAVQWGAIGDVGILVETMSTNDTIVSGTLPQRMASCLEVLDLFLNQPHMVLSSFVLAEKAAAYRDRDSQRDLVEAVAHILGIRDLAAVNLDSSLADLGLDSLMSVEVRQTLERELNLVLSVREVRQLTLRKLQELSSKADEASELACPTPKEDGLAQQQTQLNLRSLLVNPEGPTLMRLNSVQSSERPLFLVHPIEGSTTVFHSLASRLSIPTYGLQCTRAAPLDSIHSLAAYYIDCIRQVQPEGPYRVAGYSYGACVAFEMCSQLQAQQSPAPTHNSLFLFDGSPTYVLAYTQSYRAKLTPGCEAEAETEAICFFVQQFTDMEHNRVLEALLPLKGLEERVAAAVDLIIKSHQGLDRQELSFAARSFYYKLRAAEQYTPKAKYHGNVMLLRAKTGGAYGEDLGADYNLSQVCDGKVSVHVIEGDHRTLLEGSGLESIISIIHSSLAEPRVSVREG
structure (smiles),measurement,setting,value
Clc1nc(Cl)c(Cl)c(Cl)c1Cl,outcome,[1],inactive
same,outcome,[2],inactive
same,outcome,[3],inactive
same,outcome,[4],inactive
same,outcome,[5],inactive
same,outcome,[6],inactive
same,outcome,[7],inactive
same,AC50,[8],74.4 µM (active)
same,outcome,[9],inactive
same,outcome,[10],inactive
same,outcome,[11],inactive
same,outcome,[12],inactive
same,outcome,[13],inactive
same,outcome,[14],inactive
O=P(OC(CCl)CCl)(OC(CCl)CCl)OC(CCl)CCl,AC50,[1],0.232 µM (active)
same,AC50,[2],50 µM (active)
same,outcome,[3],inactive
same,AC50,[4],90.8 µM (active)
same,outcome,[5],inactive
same,AC50,[6],50 µM (active)
same,AC50,[7],63.8 µM (active)
same,AC50,[8],13.1 µM (active)
same,outcome,[9],inactive
same,AC50,[10],0.21 µM (active)
same,outcome,[11],inactive
same,AC50,[12],78.8 µM (active)
same,outcome,[13],inactive
same,outcome,[14],inactive
O=c1n(CC2CO2)c(=O)n(CC2CO2)c(=O)n1CC1CO1 (stereo not drawn),AC50,[1],89.1 µM (active)
same,outcome,[2],inactive
same,outcome,[3],inactive
same,AC50,[4],58.7 µM (active)
same,outcome,[6],inactive
same,outcome,[7],inactive
same,outcome,[8],inactive
same,outcome,[9],inactive
same,outcome,[15],inactive
same,outcome,[10],inactive
same,outcome,[11],inactive
same,outcome,[12],inactive
same,AC50,[13],79.1 µM (active)
same,outcome,[14],inactive
Nc1nc2ncc(CNc3ccc(C(=O)N[C@@H](CCC(=O)O)C(=O)O)cc3)nc2c(=O)[nH]1,outcome,[1],inactive
same,outcome,[2],inactive
same,outcome,[3],inactive
same,outcome,[4],inactive
same,outcome,[5],inactive
same,outcome,[6],inactive
same,outcome,[7],inactive
same,AC50,[8],78.5 µM (active)
same,outcome,[9],inactive
same,outcome,[15],inactive
same,outcome,[10],inactive
same,outcome,[11],inactive
same,outcome,[12],inactive
same,outcome,[13],inactive
same,outcome,[14],inactive
NC(=O)NO,outcome,[1],inactive
same,outcome,[2],inactive
same,outcome,[3],inactive
same,outcome,[4],inactive
same,outcome,[5],inactive
same,outcome,[6],inactive
same,outcome,[7],inactive
same,outcome,[9],inactive
same,outcome,[15],inactive
same,outcome,[10],inactive
same,outcome,[11],inactive
same,outcome,[12],inactive
same,outcome,[13],inactive
same,outcome,[14],inactive
CC(=O)c1ccc2c(c1)[C@H](NC(=O)c1ccc(F)cc1)[C@@H](O)C(C)(C)O2,outcome,[1],inactive
same,outcome,[2],inactive
same,outcome,[3],inactive
same,outcome,[4],inactive
same,outcome,[6],inactive
same,outcome,[7],inactive
same,outcome,[8],inactive
same,outcome,[9],inactive
same,outcome,[15],inactive
same,outcome,[10],inactive
same,outcome,[11],inactive
same,outcome,[12],inactive
same,outcome,[13],inactive
same,outcome,[14],inactive
CC(C)=CCCC(C)CCO (stereo not drawn),outcome,[1],inactive
same,outcome,[2],inactive
same,outcome,[4],inactive
same,outcome,[5],inactive
same,outcome,[6],inactive
same,outcome,[7],inactive
same,AC50,[8],62.2 µM (active)
same,outcome,[9],inactive
same,outcome,[15],inactive
same,outcome,[10],inactive
same,outcome,[11],inactive
same,outcome,[12],inactive
same,outcome,[13],inactive
same,outcome,[14],inactive
CCc1cc(SCc2sc(-c3ccc(C(F)(F)F)cc3)nc2CN2CCN(c3ccc(OC)cc3)CC2)ccc1OCC(=O)O,AC50,[1],26.2 µM (active)
same,AC50,[2],71.3 µM (active)
same,AC50,[4],85.4 µM (active)
same,AC50,[5],93.4 µM (active)
same,AC50,[6],93.7 µM (active)
same,AC50,[7],5.55 µM (active)
same,AC50,[8],7.69 µM (active)
same,AC50,[9],92.2 µM (active)
same,AC50,[15],92.4 µM (active)
same,AC50,[10],8.67 µM (active)
same,AC50,[11],93.5 µM (active)
same,AC50,[12],25 µM (active)
same,AC50,[13],92.7 µM (active)
same,AC50,[14],90.3 µM (active)
